Values quoted from earlier work as cited in PubChem BioAssay AID977610.
Hit rate of the full screen: of about 3,600 compounds, about 3,600 (100%) were called active. Cut-off not given; nearly all actives show Ki up to about 18000 µM. So high a share suggests a set chosen from earlier hits. The list shows a part of the results.

Experiment: PubChem AID 977610
Conditions: PDB protein-ligand complexes, literature Ki
[1] = protein: type II dehydroquinase dehydratase from Mycobacterium tuberculosis, PDB entry 4kiw unless noted

SMILES: O=C(O)c1cc(OCc2cccc([N+](=O)[O-])c2)cc(C(=O)O)c1
- Ki [1]: 140 µM [protein: type II dehydroquinase dehydratase from Mycobacterium tuberculosis, PDB entry 4kiu] (active)

SMILES: O=C(O)c1cc(NCc2cccc([N+](=O)[O-])c2)cc(C(=O)O)c1
- Ki [1]: 7.5 µM (active)

SMILES: O=C(O)c1cc(O)c(O)c(Oc2cccc([N+](=O)[O-])c2)c1
- Ki [1]: 50 µM [protein: type II dehydroquinase dehydratase from Mycobacterium tuberculosis, PDB entry 4kij] (active)

SMILES: CCC(CC)O[C@@H]1CC(C(=O)O)C[C@H](N)[C@H]1NC(C)=O (some centres undefined)
- Ki [1]: 0.017 µM [protein: neuraminidase, PDB entry 4gzt] (active)

SMILES: CCC(CC)O[C@@H]1C=C(C(=O)O)C[C@H](N)[C@H]1NC(C)=O
- Ki (protein: Neuraminidase from the B/Lyon/CHU/15.216/2011 virus, PDB entry 4cpy): 0.491 µM (active)
- Ki (protein: Neuraminidase, PDB entry 4gzp): 0.0143 µM (active)

SMILES: O[C@@H]1[C@@H](O)[C@H](O)[C@]2(O)CC[C@H]1N2
- Ki [1]: 4600 µM [protein: Beta-glucosidase 1, PDB entry 4iie] (active)

SMILES: O=C(O)CCCC(=O)O
- Ki [1]: 30000 µM [protein: Delta-1-pyrroline-5-carboxylate dehydrogenase, mitochondrial, PDB entry 4lh3] (active)

SMILES: O=C(O)C(O)(C(F)(F)F)C(F)(F)F
- Ki [1]: 27 µM [protein: Mandelate racemase, PDB entry 4fp1] (active)

SMILES: O=C(CO)[C@@H](O)[C@H](O)CF
- Ki [1]: 25 µM [protein: XYLULOSE KINASE, PDB entry 4bc5] (active)

SMILES: CC(C)CN(C[C@@H](O)[C@H](Cc1ccccc1)NC(=O)O[C@H]1CO[C@H]2OCC(F)(F)[C@H]21)S(=O)(=O)c1ccc(N)cc1
- Ki [1]: 5.8e-06 µM [protein: HIV-1 Protease, PDB entry 4u8w] (active)

SMILES: C[C@](COC(=O)Cc1ccccc1)([C@@H](Nc1c(C=O)cc2ccccn12)C(=O)O)S(=O)O
- Ki [1]: 0.042 µM [protein: Beta-lactamase SHV-1, PDB entry 4gd6] (active)

SMILES: OC(c1ccc(Cl)s1)(c1ccc(Cl)s1)[C@H]1CN2CCC1CC2
- Ki [1]: 0.36 µM [protein: Choline kinase alpha, PDB entry 4da5] (active)

SMILES: CC(=O)N[C@H](Cc1ccccc1)P(O)O
- Ki [1]: 10 µM [protein: Serine protease splA, PDB entry 3ufa] (active)

SMILES: CN(C)C[C@@H](c1ccc(O)cc1)C1(O)CCCCC1
- Ki [1]: 235 µM [protein: Transporter(delta13 mutant), PDB entry 4mm7] (active)

SMILES: O=C(O)C[C@@]12O[C@H]3C=CCN[C@H]3[C@@H]1C(=O)N[C@H]2C(=O)O
- Ki [1]: 210 µM [protein: Glutamate receptor 2, PDB entry 4isu] (active)

SMILES: Nc1c(F)cccc1C(=O)O
- Ki [1]: 1090 µM [protein: Mycobacterium tuberculosis anthranilate phosphoribosyl transferase, PDB entry 4owm] (active)

SMILES: Nc1cccc(F)c1C(=O)O
- Ki [1]: 34 µM [protein: Mycobacterium tuberculosis anthranilate phosphoribosyl transferase, PDB entry 4owo] (active)

SMILES: Cc1ncc(CO[P+](O)(O)O)c(CN=Nc2nc3ccccc3s2)c1O
- Ki [1]: 10.4 µM [protein: Mycobaterium tuberculosis transaminase BioA, PDB entry 4mqp] (active)

SMILES: O[C@H]1[C@H](O)[C@@H](O)CN2CC[C@H](O)[C@H]12
- Ki [1]: 6.6 µM [protein: Beta-glucosidase 1, PDB entry 4iif] (active)

SMILES: Nc1cc(F)ccc1C(=O)O
- Ki [1]: 380 µM [protein: Mycobacterium tuberculosis anthranilate phosphoribosyl transferase, PDB entry 4n8q] (active)

SMILES: Nc1ccc(F)cc1C(=O)O
- Ki [1]: 60 µM [protein: Mycobacterium tuberculosis anthranilate phosphoribosyl transferase, PDB entry 4own] (active)

SMILES: Nc1nc(-c2ccc(Cc3ccccc3)cc2)cs1
- Ki [1]: 2 µM [protein: Human Leukotriene A4 Hydrolase, PDB entry 4l2l] (active)

SMILES: CCCCSC[C@H]1CN(Cc2c[nH]c3c(N)ncnc23)C[C@@H]1O
- Ki [1]: 1.5e-06 µM [protein: 5'-methylthioadenosine/S-adenosylhomocysteine nucleosidase, PDB entry 4f3c] (active)
